Measured values: PubChem BioAssay (NCATS)
Where “and” joins values, the source holds several entries; their conditions need not be identical. Identical values can stand only once. Records with an inconclusive call do not appear. Some compounds were tested as several samples or in several runs, with calls that do not always agree. Calls of active or inactive are those of the source. The call rests on the fitted dose curve; in most records, active means well fitted inhibition curve with a large enough effect; inconclusive means small, poorly fitted or top-dose-only effect; inactive means flat fitted curve, though single readings scatter.

Assays:
PAD = test: qHTS profiling for inhibitors of Plasmodium falciparum proliferation (AID 504749); conditions: P. falciparum in erythrocytes, SYBR Green DNA, 72 h; series mostly up to 28.7 µM
Summary of the method: (§1)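 Three-day growth assay of blood-stage parasites in erythrocytes (0.3% parasitemia, 2.5% hematocrit) at 37 C, 5% CO2, quantified by SYBR Green DNA staining after overnight detergent lysis.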

PC15 = test: as above; conditions: P. falciparum in erythrocytes, SYBR Green DNA, 72 h; series mostly up to 28.7 µM
Summary of the method: as §1

PC49 = test: as above; conditions: P. falciparum in erythrocytes, SYBR Green DNA, 72 h; series mostly up to 28.7 µM
Summary of the method: as §1

SC27B = test: as above; conditions: P. falciparum in erythrocytes, SYBR Green DNA, 72 h; series mostly up to 28.7 µM
Summary of the method: as §1

TAB113 = test: as above; conditions: P. falciparum in erythrocytes, SYBR Green DNA, 72 h; series mostly up to 28.7 µM
Summary of the method: as §1

TAB165 = test: as above; conditions: P. falciparum in erythrocytes, SYBR Green DNA, 72 h; series mostly up to 28.7 µM
Summary of the method: as §1

CRL-7250 = normal cell line; test: Cytotoxic Profiling of Annotated Libraries Using Quantitative High-Throughput Screening (AID 1296008); conditions: Five cell lines viability, CellTiter-Glo ATP luminescence, 48-72 h; max response: stronger effect = lower value; on max response: on the % scale 0 is the no-effect control and ±100 the full control effect
Summary of the method: (§2)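 Cytotoxicity was measured as CellTiter-Glo ATP luminescence, read after 10 min at room temperature. Compound treatment of the cells lasted 48 or 72 hr at 37 degrees Celsius in a qHTS format.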

HEK293 = test: as above; conditions: Five cell lines viability, CellTiter-Glo ATP luminescence, 48-72 h; max response: stronger effect = lower value
Summary of the method: as §2

HaCat [1] = test: as above; conditions: Five cell lines viability, CellTiter-Glo ATP luminescence, 48-72 h; max response: stronger effect = lower value
Summary of the method: as §2

KB-3-1 = test: as above; conditions: Five cell lines viability, CellTiter-Glo ATP luminescence, 48-72 h; max response: stronger effect = lower value
Summary of the method: as §2

NIH3T3 = test: as above; conditions: Five cell lines viability, CellTiter-Glo ATP luminescence, 48-72 h; max response: stronger effect = lower value
Summary of the method: as §2

HACAT [2] = test: qHTS assay to identify novel small-molecules to repurpose for Merkel cell carcinoma treatment (AID 1296009); conditions: MCC and control cell lines, CellTiter-Glo viability, 72 h; series mostly up to 44.8 µM
Summary of the method: (§3)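 After compound transfer in DMSO, plates were kept 72 hr at 37 degree celsius. Luminescent ATP signal from CellTiter-Glo served as viability measure, normalized against DMSO and no-cell controls.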

MCC-13 = test: as above; conditions: MCC and control cell lines, CellTiter-Glo viability, 72 h; series mostly up to 46 µM
Summary of the method: as §3

MCC-26 = test: as above; conditions: MCC and control cell lines, CellTiter-Glo viability, 72 h; series mostly up to 46 µM
Summary of the method: as §3

P93_24 = test: qHTS profiling for inhibitors of Plasmodium falciparum proliferation (AID 504749); conditions: P. falciparum in erythrocytes, SYBR Green DNA, 72 h; series mostly up to 28.7 µM
Summary of the method: as §1

P94_40 = test: as above; conditions: P. falciparum in erythrocytes, SYBR Green DNA, 72 h; series mostly up to 28.7 µM
Summary of the method: as §1

TAB109 = test: as above; conditions: P. falciparum in erythrocytes, SYBR Green DNA, 72 h; series mostly up to 28.7 µM
Summary of the method: as §1

W2 = test: as above; conditions: P. falciparum in erythrocytes, SYBR Green DNA, 72 h; series mostly up to 28.7 µM
Summary of the method: as §1

HEK293T = test: qHTS assay to identify novel small-molecules to repurpose for Merkel cell carcinoma treatment (AID 1296009); conditions: MCC and control cell lines, CellTiter-Glo viability, 72 h; at 44.8 µM (top of the series) unless noted
Summary of the method: as §3

PC26 = test: qHTS profiling for inhibitors of Plasmodium falciparum proliferation (AID 504749); conditions: P. falciparum in erythrocytes, SYBR Green DNA, 72 h; series mostly up to 28.7 µM
Summary of the method: as §1
Further: nearly all actives have a fitted effect of over 60% in size.
Potency means the concentration at half of the fitted maximal effect.

COc1ccc(CCN(C)CCCC(C#N)(c2ccc(OC)c(OC)c2)C(C)C)cc1OC (configuration not stated)
inactive: Potency (PAD) | Potency (PC15) | Potency (PC49) | Potency (SC27B) | Potency (TAB113) | Potency (TAB165) | max response (CRL-7250) -3.47% and -1.73% | max response (HEK293) -14.8% | max response (HaCat [1]) -28.3% | outcome (HaCat [1]) | max response (KB-3-1) -13.1% and 17.7% | max response (NIH3T3) -15.4% and 3.75% | outcome (HACAT [2]) | Potency (MCC-13) | Potency (MCC-26)

Clc1ccc(C(c2ccccc2Cl)C(Cl)Cl)cc1 (configuration not stated)
inactive: Potency (P93_24) | Potency (P94_40) | Potency (PAD) | Potency (PC15) | Potency (PC49) | Potency (SC27B) | Potency (TAB109) | Potency (TAB113) | Potency (TAB165) | max response (CRL-7250) -3.27% | max response (HEK293) -1.26% | max response (HaCat [1]) -1.22% | outcome (HaCat [1]) | max response (NIH3T3) -2.6% and -1.15% | outcome (HACAT [2]) | Potency (MCC-13) | Potency (MCC-26)

CN(C)CCOC(c1ccccc1)c1ccccc1
active: Potency (W2) 0.953 µM
inactive: Potency (PAD) | Potency (PC49) | Potency (SC27B) | Potency (TAB113) | max response (CRL-7250) -3.47% and -12.2% | outcome (HEK293) | outcome (HaCat [1]) | outcome (NIH3T3) | outcome (HACAT [2]) | outcome (HEK293T) | Potency (MCC-13) | Potency (MCC-26)

Nc1ccn([C@H]2CC[C@@H](CO)O2)c(=O)n1
inactive: max response (CRL-7250) -6.37% and 1.28% | outcome (HEK293) | max response (HaCat [1]) -8.68% | outcome (HaCat [1]) | max response (KB-3-1) -19.7% | outcome (KB-3-1) | max response (NIH3T3) -7.7% and 2.02% | outcome (HACAT [2]) | outcome (HEK293T) | Potency (MCC-13) | Potency (MCC-26)

CC(CCc1ccc(O)cc1)NCCc1ccc(O)c(O)c1 (configuration not stated)
inactive: Potency (P93_24) | Potency (P94_40) | Potency (PAD) | Potency (PC26) | Potency (PC49) | Potency (SC27B) | Potency (TAB109) | Potency (TAB113) | Potency (TAB165) | max response (HEK293) -19% | max response (HaCat [1]) 0.349% | outcome (HaCat [1]) | max response (KB-3-1) -2.1% | max response (NIH3T3) -1.03% and 1.16% | outcome (HACAT [2]) | Potency (MCC-13) | Potency (MCC-26)
active: Potency (CRL-7250) 23.7 µM

O=C1Cc2cc(CCN3CCN(c4nsc5ccccc45)CC3)c(Cl)cc2N1
active: Potency (HEK293) 16.8 µM
inactive: max response (CRL-7250) -1.82% and -0.528% | max response (HaCat [1]) -2.23% and 4.15% | outcome (HaCat [1]) | max response (NIH3T3) -14.8% and 4.36% | outcome (NIH3T3) | outcome (HACAT [2]) | Potency (MCC-13) | Potency (MCC-26)

Cc1ccccc1N1C(=O)c2cc(S(N)(=O)=O)c(Cl)cc2NC1C (configuration not stated)
inactive: max response (CRL-7250) -4.5% | outcome (HEK293) | max response (HaCat [1]) 0.851% | outcome (HaCat [1]) | max response (KB-3-1) 2.47% and -15% and -2.37% | max response (NIH3T3) 4.24% | outcome (NIH3T3) | outcome (HACAT [2]) | outcome (HEK293T) | Potency (MCC-13) | Potency (MCC-26)

CC(C)Cc1ccc(C(C)C(=O)O)cc1 (configuration not stated)
inactive: Potency (P93_24) | Potency (P94_40) | Potency (PAD) | Potency (PC15) | Potency (PC26) | Potency (PC49) | Potency (SC27B) | Potency (TAB109) | Potency (TAB113) | Potency (TAB165) | Potency (W2) | max response (CRL-7250) -13.3% and 3.74% | max response (HEK293) 1.58% and -3.42% | max response (HaCat [1]) -14.1% | outcome (HaCat [1]) | max response (KB-3-1) 1.49% and -2.93% | max response (NIH3T3) 2.78% | outcome (NIH3T3) | outcome (HACAT [2]) | Potency (MCC-13) | Potency (MCC-26)

Nc1nnc(-c2cccc(Cl)c2Cl)c(N)n1
inactive: Potency (P93_24) | Potency (P94_40) | Potency (PAD) | Potency (PC15) | Potency (PC26) | Potency (PC49) | Potency (SC27B) | Potency (TAB109) | Potency (TAB113) | Potency (TAB165) | Potency (W2) | max response (CRL-7250) -7.91% and -8.11% | max response (HEK293) -5.08% and 0.349% | outcome (HaCat [1]) | outcome (NIH3T3) | outcome (HACAT [2]) | Potency (MCC-13) | Potency (MCC-26)

Nc1nc2c(ncn2COC(CO)CO)c(=O)[nH]1
inactive: Potency (P93_24) | Potency (P94_40) | Potency (PAD) | Potency (PC15) | Potency (PC26) | Potency (PC49) | Potency (SC27B) | Potency (TAB109) | Potency (TAB113) | Potency (TAB165) | Potency (W2) | max response (CRL-7250) 1.91% | max response (HEK293) -8.08% | max response (HaCat [1]) -15.7% | max response (NIH3T3) -3.13% | Potency (MCC-26)
active: Potency (HEK293) 0.132 µM
inactive and 20.9 µM (active): Potency (MCC-13)

CC(C)NCC(O)COc1ccc(CCOCC2CC2)cc1 (configuration not stated)
inactive: Potency (PC49) | Potency (SC27B) | max response (CRL-7250) -5.76% | max response (HEK293) -0.0868% and -3.99% | max response (HaCat [1]) 2.43% | outcome (HaCat [1]) | max response (KB-3-1) 1.84% | max response (NIH3T3) 2.13% and -7.76% | outcome (HACAT [2]) | Potency (MCC-13) | Potency (MCC-26)
active: Potency (W2) 15.1 µM

CN1CCC(=C2c3ccccc3C=Cc3ccccc32)CC1
inactive: Potency (P93_24) | Potency (P94_40) | Potency (PAD) | Potency (PC15) | Potency (PC26) | Potency (PC49) | Potency (SC27B) | Potency (TAB109) | Potency (TAB113) | Potency (TAB165) | outcome (CRL-7250) | max response (HaCat [1]) -1.05% | outcome (HaCat [1]) | max response (NIH3T3) -0.507% | outcome (NIH3T3) | outcome (HACAT [2]) | Potency (MCC-13) | Potency (MCC-26)
active: Potency (HEK293) 10.6 µM
